Sm TGR block: qHTS Assay for the Inhibitors of Schistosoma Mansoni Peroxiredoxins; Schistosoma mansoni thioredoxin glutathione reductase (TGR), Q962Y6; purified TGR, DTNB reduction, TNB absorbance 405 nm; Potency, µM (titrated, usually from 114 µM), for inactives: at the highest dose activity change, negative = inhibition, actives largely listed as inhibitors; 360,000 compounds, 3% hits; further: potency means the concentration at half of the fitted maximal effect; on the % scale 0 is the no-effect control and ±100 the full control effect; nearly all actives have a fitted effect of over 60% in size
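First, TGR (20 nM dispensed) and NADPH were mixed with compound. Second, a 15 min room-temperature incubation followed. Third, further NADPH and then DTNB were added to start the reaction. Finally, TNB absorbance was monitored kinetically.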
FBPA Giardia inh: qHTS Assay for Inhibitors of Fructose-1,6-bisphosphate Aldolase from Giardia Lamblia; purified Giardia FBPA; Potency, µM (titrated, usually from 59.6 µM), for inactives: at the top dose activity, negative = inhibition, actives largely listed as inhibitors; 290,000 compounds, 0.71% hits; AID 2451, 2010; further: potency means the concentration at half of the fitted maximal effect; on the % scale 0 is the no-effect control and ±100 the full control effect; nearly all actives have a fitted effect of over 55% in size
Target sequence (A8B2U2 whole entry, looked up): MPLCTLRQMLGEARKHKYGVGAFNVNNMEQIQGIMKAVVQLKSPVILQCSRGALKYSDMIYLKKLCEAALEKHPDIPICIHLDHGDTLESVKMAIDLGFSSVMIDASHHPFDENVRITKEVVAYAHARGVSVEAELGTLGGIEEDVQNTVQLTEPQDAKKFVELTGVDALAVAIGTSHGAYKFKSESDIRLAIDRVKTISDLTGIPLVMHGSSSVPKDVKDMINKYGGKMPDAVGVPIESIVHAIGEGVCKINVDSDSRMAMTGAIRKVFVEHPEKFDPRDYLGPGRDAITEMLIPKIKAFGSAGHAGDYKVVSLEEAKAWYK
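Giardia FBPA (40 nM reagent) was preincubated 10 min at RT with compound (up to 57.5 uM final), then substrate plus GAPDH/TPI/NAD/arsenate coupling system with diaphorase/resazurin was added; resorufin fluorescence (525/598 nm) was read after 20 min.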
Shiga inhibitor: A qHTS for Small Molecule Inhibitors of Shiga Toxin | inhibition, % at 38.7 µM | 290,000 compounds, 9.2% hits | Vero cells, Shiga toxin protein synthesis inhibition reporter; in the data active means inhibition mostly above about 28%, no sharp cut-off; inactive means mostly below about 43%; further: 0% is about no effect
LmPK inhibitor: qHTS Assay for Inhibitors of Leishmania Mexicana Pyruvate Kinase (LmPK); Q27686; purified LmPK, Kinase-Glo ATP luminescence, 1 h; Potency, µM (titrated, usually from 57.5 µM), inactives show at the highest dose activity change, negative = inhibition, actives largely listed as inhibitors; 290,000 compounds, 0.37% hits; AID 1721, 2009; further: potency means the concentration at half of the fitted maximal effect; on the % scale 0 is the no-effect control and ±100 the full control effect
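Purified LmPK (0.1 nM) with 0.5 mM PEP and 0.1 mM ADP in imidazole buffer pH 7.2 with MgCl2/KCl, 1 h at room temperature. ATP formed was read by luciferase luminescence and normalized to no-enzyme and uninhibited controls.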
TbPYK inhibitor: qHTS of Trypanosoma Brucei Inhibitors; 410,000 compounds, 0.12% hits; pyruvate kinase (Trypanosoma brucei), Q57TT1; Potency, µM (series often up to 76.8 µM), inactives show at the highest dose activity, negative = inhibition, hits mostly inhibitors; TbPYK enzyme, Kinase-Glo Plus ATP luminescence, 45 min; further: potency means the concentration at half of the fitted maximal effect; on the % scale 0 is the no-effect control and ±100 the full control effect; nearly all actives have a fitted effect of over 50% in size
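Luminescence from Kinase-Glo Plus, added after a 45-minute room-temperature reaction, served as the end-point read-out. The enzyme and substrate were preincubated with compound before ADP (130 uM final) initiated turnover. Concentration-effect curves came from normalized qHTS data.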
CHX counter: Cycloheximide Counterscreen for Small Molecule Inhibitors of Shiga Toxin; cell reporter, cycloheximide protein synthesis inhibition counterscreen; max response, %; 300,000 compounds, 12% hits; in the data active means max response mostly above about 13%, no sharp cut-off; inactive means mostly below about 14%; further: read at 38.3 µM for the half of the compounds with a filed dose; 0% is about no effect
Numbers without * were called inactive; u = inconclusive; x = not tested or not shown; [ ] = dose if it differs, or a comment. Many of the other results were omitted from the sample, so hits are more common in it than they were. Unless noted, the call rests on the fitted dose curve; in most records, active means well fitted curve in the direction sought with a large enough effect; inconclusive means small, poorly fitted or top-dose-only effect, or another doubt; inactive means no such curve, though single readings can be large; an effect the other way counts as inactive or inconclusive.

SMILES	Sm TGR block	FBPA Giardia inh	Shiga inhibitor	LmPK inhibitor	TbPYK inhibitor	CHX counter
Cc1ccc(-c2nnn(CC(=O)N(CC(=O)NCc3ccccc3)c3cccc(C)c3C)n2)o1	22.4µM*	-0.2%	-2.3	10.5%	0.8%	-3.1
Cc1cc(=O)[nH]c(SCC(=O)Nc2nc(-c3ccccc3)c(-c3ccccc3)o2)n1	-8.7%	-0.9%	14.6	11.5%	-3.4%	16.1*
O=C(CCCc1ccccc1)c1ccc2c(c1)OCCO2	7.1%	5.0%	-17.1	u	-2.9%	-8.7
Fc1ccc(-n2ncc3c(Nc4ccc(Oc5ccc(Cl)cc5)cc4)ncnc32)cc1	5.9%	x	x	x	-0.2%	x
Cc1c(Cl)cccc1NC(=O)CN1C(=O)CSc2ccc(S(=O)(=O)N3CCCC3)cc21	-12.6%	x	x	x	0.8%	x
O=C1CS/C(=N\N=C\c2ccco2)N1c1ccccc1	14.1µM*	-4.9%	44.8	13.7%	-0.3%	14.5*
CS(=O)(=O)c1ccc(-c2cc(Br)sc2-c2ccc(F)cc2)cc1	x	1.0%	x	x	x	x
CCOc1ccc(NC(=O)c2ccc(NCC(=O)N3CCCCCC3)cc2)cc1	3.2%	-9.5%	37.6	-15.0%	-9.4%	26.9*
Cn1c(NCc2ccco2)nc2ccccc21	-17.7%	-0.4%	15.4	-7.2%	-2.7%	12.3*
CS(=O)(=O)Nc1cccc(-c2nccc(-n3ccnc3)n2)c1	x	-1.2%	x	x	x	x
CC(=O)c1cccc(OCc2cc(C(=O)NCCC3=CCCCC3)no2)c1	2.7%	x	101.1*	-9.9%	-1.1%	42.2*
Cc1cccc(N2CCN(C(=O)c3cc4c(=O)oc5ccccc5c4s3)CC2)c1C	-0.1%	x	x	x	4.8%	x
CN(Cc1nccn1C)C(=O)c1ccc2nc(Cc3ccccc3F)oc2c1	-2.4%	x	68.7*	-4.4%	-12.0%	55.0*
O=C(COc1ccc(Cl)cc1Cl)Nc1ccccc1NS(=O)(=O)c1cccs1	x	-8.1%	94.4*	7.8%	-9.2%	47.1*
N/C(=N\OC(=O)CC(c1ccccc1)c1ccccc1)c1cccnc1	x	4.5%	10.1	0.9%	1.5%	-1.5
Cc1c(Cl)cccc1N=C1NC(=O)CS1	x	x	x	x	-8.2%	x
COc1ccc(COc2cccnc2N)cc1	-0.5%	-3.7%	56.4*	-12.1%	-3.8%	35.3*
COc1ccc(NC(=O)c2cccc(F)c2)cc1Cl	-0.3%	-12.7%	56.8*	-17.3%	-2.3%	19.5*
O=c1c(Cl)c(Cl)cnn1-c1ccccc1	39.8µM*	3.1%	-18.9	-3.0%	1.9%	-8.6
CCS(=O)(=O)N1CC(=O)N(c2ccc(Cl)cc2C)C(C)(C(=O)NC2CCCCC2)C1 (stereo not given)	0.2%	x	x	x	1.3%[15.4 µM]	x
CC(c1ccco1)N(C(=O)c1ccccc1NS(=O)(=O)c1ccc(Cl)cc1)c1ccccn1 (stereo not given)	-23.7%	-0.2%	-7.7	3.8%	-9.1%	-2.9
COc1ccc(CCNC(=O)COc2ccc(C)nc2[N+](=O)[O-])cc1OC	2.6%	6.0%	-10.0	1.1%	-1.6%	-2.4
COc1cccc([C@@H]2Nc3ccc(C(=O)O)cc3[C@@H]3C=CC[C@@H]32)c1OC	-19.9%	x	x	x	u	x
COc1ccc(OC)c(NC(=O)CSc2nnc3ccc4ccccc4n23)c1	-0.2%	x	x	x	-3.0%	x
Cc1cc(C)cc(NC(=O)CSc2nnc(CNC(=O)c3c(F)cccc3Cl)o2)c1	2.8%	x	x	x	-2.5%	x
CC(=O)N1CCN(c2ccc(NC(=S)NC(=O)c3ccccc3)cc2)CC1	-14.9%	-20.6%	-2.0	4.2%	2.7%	-2.7
Cc1cccc(/C=C/c2onc(C)c2[N+](=O)[O-])n1	x	x	x	x	-2.5%	x
COC(=O)CCC(=O)c1oc2ccc(OC)cc2c1N	7.4%	1.6%	62.9	1.3%	-2.6%	39.6*
CCOc1ccccc1NC(=O)c1c(NC(=O)COc2ccccc2)sc2c1CCCCC2	0.8%	x	x	x	0.0%	x
COc1ccc(-c2nc(SC)n(C(=O)c3ccco3)n2)cc1	1.1%	4.7%	59.4*	-5.6%	-4.0%	32.7*

Bioassay records as filed in PubChem BioAssay.
